According to the supplement of paper PMC13380429:

System: Vero E6 infected with SARS-CoV-2
Experiment: inhibition of SARS-CoV-2 cytopathic effect; higher = more antiviral protection, active = above 15
Settings: 48 h

Measured: inhibition of SARS-CoV-2 cytopathic effect

C[C@@H](C(=O)O)c1ccc(-c2ccccc2)c(F)c1 (racemic) [flurbiprofen-(+/-)]
inactive: 1 nM 0.383% | 8.33 nM 0.72% | 100 nM 1.91% | 833.33 nM 1.32% | 10000 nM -0.637%

O=C(O)C1CN(Cc2ccc(-c3nc4cc(Cc5ccccc5F)ccc4s3)c(F)c2)C1
inactive: 1 nM 1.34% | 8.33 nM 1.1% | 100 nM 2.02% | 833.33 nM 0.03% | 10000 nM 1.58%

CN1C(=O)OC(C)(C)C1=O [trimethadione]
inactive: 1 nM -3.89% | 8.33 nM -1.8% | 100 nM -2.46% | 833.33 nM -3.14% | 10000 nM -1.97%

CNC(=O)c1cccc(-c2ccc3c(N4CCOC[C@@H]4C)nc(N4CCOC[C@@H]4C)nc3n2)c1
inactive: 1 nM 0.89% | 8.33 nM -1.74% | 100 nM -1.86% | 833.33 nM 0.43% | 10000 nM -2.51%

COC(=O)/C=C/C(=O)OCCN1C(=O)CCC1=O [diroximel-fumarate]
inactive: 1 nM -3.18% | 8.33 nM -0.95% | 100 nM -3.4% | 833.33 nM -1.82% | 10000 nM 11.3%

O=C(Nc1cccnc1)N1CCC(Cc2cccc(Oc3ccc(C(F)(F)F)cn3)c2)CC1
inactive: 1 nM 0.55% | 8.33 nM -2.38% | 100 nM -1.02% | 833.33 nM 3.15% | 10000 nM -28.6%

C=CC(=O)Nc1cccc(Oc2nc(Nc3ccc(N4CCN(C)CC4)cc3OC)ncc2Cl)c1
inactive: 1 nM -1.07% | 8.33 nM 3.52% | 100 nM -0.84% | 833.33 nM -9.12% | 10000 nM -11.8%

Cc1cc(C)c(S(=O)(=O)Nc2ccccc2C(F)(F)F)c(C)c1
inactive: 1 nM 2.1% | 8.33 nM 6.17% | 100 nM 4.56% | 833.33 nM 2.55% | 10000 nM 4.64%

CN(Cc1ccccc1)C(=O)[C@H](Cc1ccc2ccccc2c1)NC(=O)[C@@H]1CCCN1C(=O)Nc1ccccc1[N+](=O)[O-]
inactive: 1 nM -0.58% | 8.33 nM 2.06% | 100 nM 3.45% | 833.33 nM 5.13% | 10000 nM 1.31%

Clc1ccc(C(c2ccccc2Cl)C(Cl)Cl)cc1 (stereo not given) [mitotane]
inactive: 1 nM -2.51% | 8.33 nM -1.75% | 100 nM -2.14% | 833.33 nM -2.16% | 10000 nM 0.99%

CC[N+](CC)(CC(=O)Nc1c(C)cccc1C)Cc1ccccc1 [denatonium-benzoate]
inactive: 1 nM -0.9% | 8.33 nM -3.36% | 100 nM -2.46% | 833.33 nM -1.56% | 10000 nM -0.4%

Fc1cc(-c2cccc3ncc(-c4cnn(C5CCNCC5)c4)nc23)cc(F)c1CN1CCOCC1
inactive: 1 nM 1.49% | 8.33 nM 2.64% | 100 nM -2.32% | 833.33 nM -1.44%
active: 10000 nM 63.3%

C[C@@H](CN1CC(=O)NC(=O)C1)N1CC(=O)NC(=O)C1 [dexrazoxane]
inactive: 1 nM 1.89% | 8.33 nM 2.78% | 100 nM 2.19% | 833.33 nM 3.16% | 10000 nM -1.81%

Cc1cccc(C)c1OCC(=O)N[C@@H](Cc1ccccc1)[C@@H](O)C[C@H](Cc1ccccc1)NC(=O)[C@H](C(C)C)N1CCCNC1=O [Lopinavir]
inactive: 1 nM 0.81% | 8.33 nM -0.07% | 100 nM 0.62% | 833.33 nM -0.42% | 10000 nM 6.72%

CC[C@H]1OC(=O)[C@@](C)(F)C(=O)[C@H](C)[C@@H](O[C@@H]2O[C@H](C)C[C@H](N(C)C)[C@H]2O)[C@](C)(OC)C[C@@H](C)C(=O)[C@H](C)[C@H]2N(CCCCn3cc(-c4cccc(N)c4)nn3)C(=O)O[C@]12C [solithromycin]
inactive: 1 nM 0.98% | 8.33 nM 0.59% | 100 nM 0.05% | 833.33 nM -0.9% | 10000 nM -4.38%

O=c1[nH]c2ccccc2n1CCCN1CCC(n2c(=O)[nH]c3cc(Cl)ccc32)CC1 [domperidone]
inactive: 1 nM 0.36% | 8.33 nM -0.12% | 100 nM 1.41% | 833.33 nM 2.23% | 10000 nM -3.31%

CC(O)COC[C@H]1O[C@@H]2O[C@H]3[C@H](O)[C@@H](O)[C@@H](O[C@H]4[C@H](O)[C@@H](O)[C@@H](O[C@H]5[C@H](O)[C@@H](O)[C@@H](O[C@H]6[C@H](O)[C@@H](O)[C@@H](O[C@H]7[C@H](O)[C@@H](O)[C@@H](O[C@H]8[C@H](O)[C@@H](O)[C@@H](O[C@H]1[C@H](O)[C@H]2O)O[C@@H]8COCC(C)O)O[C@@H]7COCC(C)O)O[C@@H]6COCC(C)O)O[C@@H]5COCC(C)O)O[C@@H]4COCC(C)O)O[C@@H]3COCC(C)O (stereo partly drawn) [hydroxypropyl-beta-cyclodextrin]
inactive: 1 nM 1.48% | 8.33 nM -0.26% | 100 nM 1.56% | 833.33 nM 0.29% | 10000 nM 0.7%
